Results published in PubChem BioAssay (NCI).
About 83,000 compounds went through this panel and 20% of them were active in at least one assay; those are over-represented in the sample as a whole.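 A percent growth of 40 corresponds to 60% growth inhibition; 0 means no net growth; -100 means all cells died. Active threshold: below 10.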 Unmarked numbers belong to inactive results. Calls of active or inactive are those of the source.

Columns and labels:
Assay in all cases: NCI-60 one-dose screen, 48 h (100 = growth as untreated, 0 = no growth, -100 = all killed)
Details in all cases: 10 µM unless noted
[1] = test system: NCI-H23 lung
[2] = test system: NCI-H226 lung
[3] = test system: NCI-H322M lung
[4] = test system: HOP-62 NSCLC
[5] = test system: NCI-H460 lung
[6] = test system: HOP-92 NSCLC
[7] = test system: NCI-H522 lung
[8] = test system: A549/ATCC NSCLC
[9] = test system: 786-0 renal
[10] = test system: COLO 205 colon

| SMILES | growth [1] [%] | growth [2] [%] | growth [3] [%] | growth [4] [%] | growth [5] | growth [6] | growth [7] | growth [8] | growth [9] | growth [10] |
| --- | --- | --- | --- | --- | --- | --- | --- | --- | --- | --- |
| Cc1cc(NCCCCNc2ccnc3cc(Cl)ccc23)nc(Nc2ccc(C(=O)N3CCCCC3)cc2)n1 | 41.3 | 98.6 | 22.9 | 21.2 | 6.46% (active) | 63.6% | -42.2% (active) | 13.1% | -87.6% (active) | -67.8% (active) |
| Cc1ccc(N2CCN(C(=S)c3cccs3)CC2)cc1 | 104 | 94.9 | 107 | 105 | 109% | 74.8% | 82.6% | 92.5% | 90.3% | 112% |
| COc1ccc(-c2c(N)n[nH]c2-c2ccc(Cl)cc2O)cc1OC | 83.2 | 79.8 | 92.4 | 91.5 | 94.5% | 69.2% | 84.3% | 92.9% | 86.6% | 113% |
| COc1cc(/C=C/C(=O)N2CCN(C(=O)c3cc(OC)c(OC)c(OC)c3)CC2)ccc1OCCCN1C(=O)c2cccc3cccc(c23)C1=O | 106 | 87 | 100 | 94.1 | 82.6% | -0.534% (active) | 65.4% | 85.3% | 73.1% | 116% |
| COc1ccc(-c2csc(C3=C(O)CN(CCCN4CCCC4=O)C3=N)n2)cc1OC | 94.5 | 97.2 | 109 | 90.2 | 113% | 62.8% | 119% | 91.6% | 99.3% | 106% |
| O=C(COc1ccc(/C=C2\Oc3ccccc3C2=O)cc1)Nc1nc2ccccc2s1 | 48.5 | 98.4 | 118 | 73.8 | 111% | -90.4% (active) | -79.9% (active) | 68.3% | 49% | 91.5% |
| N=C1C(c2nc(-c3ccc(Br)cc3)cs2)=C(O)CN1CC1CCCO1 (stereo not given) | 88.8 | 103 | 103 | 18.5 | 60.2% | 69.6% | 99.6% | 75.2% | 61.7% | 90.8% |
| COc1cc(C2CC(c3ccc(Nc4ccnc5cc(Cl)ccc45)cc3)=NN2C=O)cc(OC)c1OC (stereo not given) | 89.2 | 102 | 107 | 84.4 | 57.2% | -3.68% (active) | 71.7% | 72.4% | 63.8% | 95.6% |
| COc1ccc(-c2nc(SCCC(C)C)nc(N/N=C\c3ccccc3O)c2C#N)cc1 | 83.2 | 84.4 | 82.7 | 92.5 | 59.1% | 88.4% | 84.6% | 78.2% | 88.9% | 96.4% |
| C[n+]1cccc(CC(=O)NO)c1 | 102 | 89.3 | 97.2 | 92.7 | 101% | 82.5% | 84.6% | 68.1% | 106% | 97.7% |
| CCCCCCCCn1ccc2cc(NC(=O)Cn3cc(CN4CCCC4)nn3)ccc21 | 87.3 | 95.5 | 49.5 | 74 | -64.5% (active) | 28% | 52.3% | 40.2% | 16.8% | -81.4% (active) |
| COC(=O)c1c2c(c(C)[n+]([O-])c1C)C(=O)C(NCc1ccc(F)cc1)=CC2=O | 31 | 81.6 | 15.9 | 48.2 | 11.5% | 42.5% | -11.6% (active) | 4.34% (active) | 48.7% | -49.8% (active) |
| O=c1cc(C2NNC(=S)N2)c2ccc3ccccc3c2o1 (stereo not given) | 91.6 | 101 | 101 | 95.1 | 98.6% | 103% | 87.1% | 108% | 100% | 104% |
| Cc1ccc(S(=O)(=O)NCC[C@@H]2C[C@H]2c2cc3ccccc3s2)cc1 | 93.2 | 87.8 | 101 | 108 | 104% | 101% | 85.3% | 98.5% | 100% | 120% |
| CC1(c2ccccc2)NC(=O)N(NC(=O)CSc2nc(-c3cccs3)nc3ccccc23)C1=O (stereo not given) | 89.7 | 91.1 | 98 | 88.7 | 107% | 77.4% | 82.3% | 79.1% | 94.1% | 124% |
| O=c1oc2ccccc2c(Cl)c1Cl | 60.6 | 70.8 | 91.5 | 83.3 | 103% | 97.4% | 22.9% | 89.6% | 47.3% | 11.8% |
| O=C(O)c1ccc2c(c1)CCC2 | 108 | 104 | 106 | 114 | 115% | 117% | 104% | 104% | 105% | 104% |
| COc1ccc(C(=O)Nn2c(NCC(=O)N3c4ccccc4Sc4ccccc43)nnc2-c2ccc(O)cc2)cc1 | 94.4 | 101 | 104 | 103 | 110% | 87.9% | 92.2% | 97.5% | 100% | 112% |
| Cc1ccc(-c2cc(-c3ccccc3C)[nH]c(=O)c2C#N)s1 | 92.4 | 93.1 | 79.1 | 90.4 | 98.7% | 54% | 87.5% | 87.9% | 78.8% | 117% |
| Cc1c(C(=O)N[C@@H](Cc2ccccc2)C(=O)C(=O)NCCc2ccccc2)[nH]c2ccccc2c1=O | 93.5 | 101 | 96.2 | 111 | 87.2% | 116% | 97.6% | 98.8% | 107% | 31.2% |
| Cc1ccc2nc(C)c(-c3nnc(SCc4ccc(C#N)cc4)o3)n2c1 | 85.3 | 93.5 | 90.7 | 97.6 | 102% | 104% | 97% | 104% | 72.2% | 116% |
| O=C(Nc1ccccc1Cl)Oc1ccc(-c2ccccc2)cc1 | 93.5 | 103 | 114 | 96.3 | 105% | 94.4% | 103% | 104% | 97.2% | 127% |
| Cc1ccc(S(=O)(=O)n2cc(CNc3ccc(N4CCOCC4=O)cc3)c3ccccc32)cc1 | 87.8 | 92.4 | 100 | 84.6 | 99.8% | 38.6% | -10.5% (active) | 103% | 92.3% | 85.1% |
| Cc1cc(Cl)nc(NCc2cc(Nc3ccnc4cc(Cl)ccc34)ccc2F)n1 | 41.5 | 64.2 | 79.6 | 76.7 | 34.8% | 40.4% | 45.1% | 58.5% | 76% | 75.8% |
| COc1ccc(-c2[nH]c(=S)n(C(CC3(C)NCC(=O)N3n3c(-c4ccccc4)cc(C)nc3=S)c3ccc(OC)cc3)c(=O)c2Br)cc1 (stereo not given) | 70.8 | 57.1 | 82.2 | 66.9 | 73.1% | 38.5% | 42.4% | 72% | 83.3% | 74.9% |
| C[C@H]1[C@H]2[C@H]3CC[C@@H]4[C@@]5(C)C/C(=C/c6ccco6)C(=O)C(C)(C)[C@@H]5CC[C@@]4(C)[C@]3(C)CC[C@]23CO[C@]1(C)[C@@H](C(=O)/C=C\c1ccco1)C3 | 99.6 | 99.6 | 98.4 | 106 | 107% | 87.1% | 85.7% | 88.3% | 104% | -6.84% (active) |
| O=Cc1c[nH]c2ccc(-c3csc4ccccc34)cc12 | 58 | 73.8 | 83.2 | 42.8 | 29.3% | 55.9% | 41.3% | 48.1% | 58.4% | 71.6% |
